Laboratory results from PubChem BioAssay (EPA / NIEHS).
Inconclusive results are not listed. Activity calls are given as the source filed them. Rule for the calls: active = hit-call score of the fitted dose curve at least 0.9, where 1 is the maximum; inconclusive = response in the unintended direction; inactive = score below 0.9.

target: rat Gamma-Aminobutyric Acid Type B Receptor (GABBR), Gabbr1 (gene 81657) (UniProt Q9Z0U4); test: NVS_GPCR_rGABBR: NovaScreen (NVS) G Protein-Coupled Receptor Assay for rat Gamma-Aminobutyric Acid Type B Receptor (GABBR) (AID 2283301)
Sequence (Q9Z0U4 whole entry, looked up): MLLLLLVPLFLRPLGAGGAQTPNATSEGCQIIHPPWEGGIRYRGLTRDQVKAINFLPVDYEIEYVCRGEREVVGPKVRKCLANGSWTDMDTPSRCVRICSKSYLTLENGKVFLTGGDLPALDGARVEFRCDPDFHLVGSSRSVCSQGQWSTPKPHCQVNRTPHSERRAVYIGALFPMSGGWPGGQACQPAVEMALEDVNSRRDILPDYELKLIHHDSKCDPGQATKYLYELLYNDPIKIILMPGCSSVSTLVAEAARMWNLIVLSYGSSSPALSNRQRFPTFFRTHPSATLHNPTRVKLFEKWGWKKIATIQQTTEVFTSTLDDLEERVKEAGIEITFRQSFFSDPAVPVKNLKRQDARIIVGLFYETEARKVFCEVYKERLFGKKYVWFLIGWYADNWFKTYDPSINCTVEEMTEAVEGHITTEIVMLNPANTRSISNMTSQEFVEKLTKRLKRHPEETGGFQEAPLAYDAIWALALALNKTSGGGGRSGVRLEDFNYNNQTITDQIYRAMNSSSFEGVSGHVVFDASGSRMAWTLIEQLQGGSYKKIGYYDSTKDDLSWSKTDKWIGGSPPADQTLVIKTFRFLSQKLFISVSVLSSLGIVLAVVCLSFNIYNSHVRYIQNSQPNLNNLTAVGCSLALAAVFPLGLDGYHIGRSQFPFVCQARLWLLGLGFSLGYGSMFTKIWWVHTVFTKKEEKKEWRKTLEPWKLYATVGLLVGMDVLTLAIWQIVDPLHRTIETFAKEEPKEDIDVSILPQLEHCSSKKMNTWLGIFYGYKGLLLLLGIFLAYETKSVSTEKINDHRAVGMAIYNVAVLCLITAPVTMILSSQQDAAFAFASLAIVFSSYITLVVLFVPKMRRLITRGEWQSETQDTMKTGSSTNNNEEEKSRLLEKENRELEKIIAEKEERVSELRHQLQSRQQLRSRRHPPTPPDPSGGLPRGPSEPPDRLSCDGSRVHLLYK
Procedure, shortened: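 Rat cortical membrane preparation, competitive radioligand binding for 1 h with filtration and scintillation readout. Actives from duplicate single-point 25 uM screening proceeded to concentration series with 50 uM top concentration.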

Row | Compound | outcome
1 | CNCc1ccc(NC(=O)c2c[nH]c3c2C(=O)CCC3)cc1 | inactive
2 | CCc1cc(SCc2sc(-c3ccc(C(F)(F)F)cc3)nc2CN2CCN(c3ccc(OC)cc3)CC2)ccc1OCC(=O)O | inactive
3 | CC[C@H]1CC[C@H](NCc2cc3c(cc2OC)[C@H]2C[C@H]2C(=O)N3C)[C@H](c2ccccc2)N1 | inactive

target: rat Histamine Receptor (H3), Hrh3 (gene 85268) (UniProt Q9QYN8); test: NVS_GPCR_rH3: NovaScreen (NVS) G Protein-Coupled Receptor Assay for rat Histamine Receptor (H3) (AID 2283303)
Sequence (Q9QYN8 whole entry, looked up): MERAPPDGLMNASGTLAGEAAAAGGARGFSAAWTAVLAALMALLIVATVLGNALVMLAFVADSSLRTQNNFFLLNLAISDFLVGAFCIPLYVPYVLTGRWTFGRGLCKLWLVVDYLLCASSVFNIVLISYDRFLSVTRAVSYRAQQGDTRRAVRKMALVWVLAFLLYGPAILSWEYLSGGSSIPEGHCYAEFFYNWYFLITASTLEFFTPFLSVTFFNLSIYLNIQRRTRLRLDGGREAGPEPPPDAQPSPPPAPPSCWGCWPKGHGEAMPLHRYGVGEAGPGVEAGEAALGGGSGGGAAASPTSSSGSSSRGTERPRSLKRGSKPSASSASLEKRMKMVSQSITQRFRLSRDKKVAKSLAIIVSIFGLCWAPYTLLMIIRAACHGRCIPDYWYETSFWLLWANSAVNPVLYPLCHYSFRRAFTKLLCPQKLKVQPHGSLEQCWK
Procedure, shortened: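 Filter-binding radioligand competition on rat forebrain membranes, 1 h incubation; compounds screened at 25 µM in duplicate and followed in concentration series to 50 µM, loss of bound signal vs DMSO.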

Row | Compound | AC50 | outcome
4 | CNS(=O)(=O)c1cc(C(=O)N2CCC(CCN3C4CCC3CC(n3c(C)nc5ccccc53)C4)(c3cccc(F)c3)CC2)c(Cl)cc1F (configuration not stated) | 1.85 µM (active) | –
5 | CN(C)c1ccc(N=NS(=O)(=O)O)cc1 | 14.6 µM (active) | –
6 | CCN(C(=O)c1cc(C)cc(OC[C@H](C)Nc2ccncc2)c1)C(C)C | 2.93 µM (active) | –
7 | CCCN(C1CCN(C(=O)C2CCNCC2)CC1)[C@@H]1CCc2ccc(OC)cc2C1 | 0.914 µM (active) | –
8 | Cc1[nH]cnc1C[C@H]1CCc2c(C)c3ccccc3n2C1=O | – | inactive
9 | COc1cccc(-c2ccc(/C=C\CN3CCCCCC3)cc2Cl)c1 | 10.1 µM (active) | –
10 | Nc1ccc(Nc2ccccc2)cc1 | 16.9 µM (active) | –
11 | CC[C@H]1CC[C@H](NCc2cc3c(cc2OC)[C@H]2C[C@H]2C(=O)N3C)[C@H](c2ccccc2)N1 | 15 µM (active) | –
12 | COCCOc1cc2cc(C(=O)NC3CCN(C(C)C)CC3)n(CC(=O)Nc3ccc(Cl)cn3)c2cn1 | 12.6 µM (active) | –
13 | CCOC(=O)c1ccc(C2CCC(NC[C@H](O)COc3ccc(O)c(NS(C)(=O)=O)c3)CC2)cc1 (some centres not stated) | 23.4 µM (active) | –

target: Adra2b (gene 24174) (UniProt P19328); test: NVS_GPCR_rmAdra2B: NovaScreen (NVS) G Protein-Coupled Receptor Assay for hybird cells Adrenergic, Alpha 2B Receptor (Adra2B) (AID 2283306)
Sequence (P19328 whole entry, looked up): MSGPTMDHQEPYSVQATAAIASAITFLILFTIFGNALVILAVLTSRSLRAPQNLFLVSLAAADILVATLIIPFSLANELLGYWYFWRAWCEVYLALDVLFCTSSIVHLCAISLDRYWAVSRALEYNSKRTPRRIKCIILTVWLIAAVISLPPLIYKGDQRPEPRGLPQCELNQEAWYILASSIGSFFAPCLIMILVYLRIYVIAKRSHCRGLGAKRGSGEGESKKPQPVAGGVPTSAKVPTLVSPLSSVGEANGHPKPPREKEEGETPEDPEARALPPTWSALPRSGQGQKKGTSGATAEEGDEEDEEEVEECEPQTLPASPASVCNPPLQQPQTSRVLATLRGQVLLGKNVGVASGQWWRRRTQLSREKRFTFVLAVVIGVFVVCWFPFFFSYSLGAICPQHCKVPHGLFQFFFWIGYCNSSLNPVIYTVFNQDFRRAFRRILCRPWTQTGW
Procedure, shortened: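 Compounds screened first at 25 uM in duplicate, with actives followed up in concentration-response; specific radioligand displacement from hybrid neuroglioma/blastoma cell membrane preparations measured by filter scintillation counting after 1 h, normalized to DMSO.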

Row | Compound | AC50 | outcome
14 | CNS(=O)(=O)c1cc(C(=O)N2CCC(CCN3C4CCC3CC(n3c(C)nc5ccccc53)C4)(c3cccc(F)c3)CC2)c(Cl)cc1F (configuration not stated) | 7.6 µM (active) | –
15 | CCOC(=O)COc1ccc2c(c1)CC(NCC(O)c1cccc(Cl)c1)CC2 (configuration not stated) | 11.2 µM (active) | –
16 | CNCc1ccc(NC(=O)c2c[nH]c3c2C(=O)CCC3)cc1 | – | inactive
17 | COc1ccc(-n2nc(C(F)F)cc2-c2ccc(S(C)=O)cc2)cc1 (configuration not stated) | – | inactive
18 | CCN(C(=O)c1cc(C)cc(OC[C@H](C)Nc2ccncc2)c1)C(C)C | 8.19 µM (active) | –
19 | CCCN(C1CCN(C(=O)C2CCNCC2)CC1)[C@@H]1CCc2ccc(OC)cc2C1 | 7.66 µM (active) | –
20 | Cc1[nH]cnc1C[C@H]1CCc2c(C)c3ccccc3n2C1=O | 3.68 µM (active) | –
21 | COc1cccc(-c2ccc(/C=C\CN3CCCCCC3)cc2Cl)c1 | 4.39 µM (active) | –
22 | O=c1[nH]c2ccc(S(=O)CCN3CCC(Cc4ccc(F)cc4)CC3)cc2o1 (configuration not stated) | 0.609 µM (active) | –
23 | CC[C@H]1CC[C@H](NCc2cc3c(cc2OC)[C@H]2C[C@H]2C(=O)N3C)[C@H](c2ccccc2)N1 | 12.3 µM (active) | –
24 | O=C(O)CCN(C1(C(=O)NO)CCCC1)S(=O)(=O)c1ccc(Oc2ccc(F)cc2)cc1 | – | inactive
25 | CCOC(=O)c1ccc(C2CCC(NC[C@H](O)COc3ccc(O)c(NS(C)(=O)=O)c3)CC2)cc1 (some centres not stated) | 23.4 µM (active) | –

target: rat Neurokinin-3 Receptor (NK3), Tacr3 (gene 24808) (UniProt P16177); test: NVS_GPCR_rNK3: NovaScreen (NVS) G Protein-Coupled Receptor Assay for rat Neurokinin-3 Receptor (NK3) (AID 2283310)
Sequence (P16177 whole entry, looked up): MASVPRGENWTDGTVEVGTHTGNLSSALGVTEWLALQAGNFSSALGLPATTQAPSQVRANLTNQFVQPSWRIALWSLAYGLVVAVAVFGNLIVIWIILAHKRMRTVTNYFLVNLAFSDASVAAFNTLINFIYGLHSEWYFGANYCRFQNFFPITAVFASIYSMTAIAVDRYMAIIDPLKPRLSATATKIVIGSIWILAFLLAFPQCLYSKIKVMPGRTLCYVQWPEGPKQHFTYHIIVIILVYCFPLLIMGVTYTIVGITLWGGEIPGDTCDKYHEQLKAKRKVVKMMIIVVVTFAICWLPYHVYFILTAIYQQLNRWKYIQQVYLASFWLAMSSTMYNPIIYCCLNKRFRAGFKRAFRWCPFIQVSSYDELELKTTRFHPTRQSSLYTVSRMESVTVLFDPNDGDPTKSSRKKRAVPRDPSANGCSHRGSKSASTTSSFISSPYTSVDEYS
Procedure, shortened: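 Filter-based radioligand displacement on rat cortex membrane preparations, read by scintillation 2 h post-dose. Chemicals first tested in duplicate at 25 uM; actives followed up in concentration series with a 50 uM maximum.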

Row | Compound | AC50 | outcome
26 | CNS(=O)(=O)c1cc(C(=O)N2CCC(CCN3C4CCC3CC(n3c(C)nc5ccccc53)C4)(c3cccc(F)c3)CC2)c(Cl)cc1F (configuration not stated) | 5.41 µM (active) | –
27 | CN(C)c1ccc(N=NS(=O)(=O)O)cc1 | – | inactive
28 | COc1ccc(-n2nc(C(F)F)cc2-c2ccc(S(C)=O)cc2)cc1 (configuration not stated) | – | inactive
29 | CCOc1cccc(-n2cc(C(=O)N3CCN(c4cc(C(=O)O)c5ccccc5c4)CC3)nc2-c2ccc(C)cc2)c1 | 8.81 µM (active) | –
30 | CCOC(=O)CC(CC(=O)OCC)(OC(C)=O)C(=O)OCC | – | inactive

target: rat Opioid Receptor, Non-selective Sodium (Na+) Binding, Oprm1 (gene 25601) (UniProt P33535); test: NVS_GPCR_rOpiate_NonSelectiveNa: NovaScreen (NVS) G Protein-Coupled Receptor Assay for rat Opioid Receptor, Non-selective Sodium (Na+) Binding (AID 2283311)
Sequence (P33535 whole entry, looked up): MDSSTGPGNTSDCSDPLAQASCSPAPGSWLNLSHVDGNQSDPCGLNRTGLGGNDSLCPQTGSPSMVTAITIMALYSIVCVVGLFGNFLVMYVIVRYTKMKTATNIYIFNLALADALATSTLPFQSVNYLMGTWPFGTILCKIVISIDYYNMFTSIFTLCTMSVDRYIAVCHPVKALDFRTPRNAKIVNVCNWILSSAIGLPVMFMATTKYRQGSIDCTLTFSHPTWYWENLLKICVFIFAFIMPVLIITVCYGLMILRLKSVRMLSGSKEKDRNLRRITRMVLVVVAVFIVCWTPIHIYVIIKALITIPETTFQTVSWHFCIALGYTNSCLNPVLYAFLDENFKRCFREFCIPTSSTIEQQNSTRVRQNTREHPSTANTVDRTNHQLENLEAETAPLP
Procedure, shortened: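 Filtration radioligand binding on rat forebrain membrane preparations, read 1.5 h after dosing. Single-concentration 25 µM primary screen in duplicate, followed by singleton concentration series to 50 µM max for actives; DMSO baseline.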

Row | Compound | AC50 | outcome
31 | CNS(=O)(=O)c1cc(C(=O)N2CCC(CCN3C4CCC3CC(n3c(C)nc5ccccc53)C4)(c3cccc(F)c3)CC2)c(Cl)cc1F (configuration not stated) | 16.1 µM (active) | –
32 | CCn1nc(Cc2ccccc2)cc1C1CCN(C[C@H]2C[C@H](N(C)[C@@H](C(=O)O)C(C)C)C[C@@H]2c2cccc(F)c2)CC1 | 7.28 µM (active) | –
33 | COc1ccc(-n2nc(C(F)F)cc2-c2ccc(S(C)=O)cc2)cc1 (configuration not stated) | – | inactive
34 | COc1ccc(/C=C/S(=O)(=O)NC(=O)c2ccc(C)cc2Cl)cc1 | – | inactive
35 | CCCCCCCCCCCCCCCO | – | inactive
36 | COc1cccc(-c2ccc(/C=C\CN3CCCCCC3)cc2Cl)c1 | 15.2 µM (active) | –
37 | CC[C@H]1CC[C@H](NCc2cc3c(cc2OC)[C@H]2C[C@H]2C(=O)N3C)[C@H](c2ccccc2)N1 | 2.83 µM (active) | –
38 | CCOC(=O)c1ccc(C2CCC(NC[C@H](O)COc3ccc(O)c(NS(C)(=O)=O)c3)CC2)cc1 (some centres not stated) | – | inactive

target: rat Somatostatin Receptor (SST), Sstr1 (gene 25033) (UniProt P28646); test: NVS_GPCR_rSST: NovaScreen (NVS) G Protein-Coupled Receptor Assay for rat Somatostatin Receptor (SST) (AID 2283314)
Sequence (P28646 whole entry, looked up): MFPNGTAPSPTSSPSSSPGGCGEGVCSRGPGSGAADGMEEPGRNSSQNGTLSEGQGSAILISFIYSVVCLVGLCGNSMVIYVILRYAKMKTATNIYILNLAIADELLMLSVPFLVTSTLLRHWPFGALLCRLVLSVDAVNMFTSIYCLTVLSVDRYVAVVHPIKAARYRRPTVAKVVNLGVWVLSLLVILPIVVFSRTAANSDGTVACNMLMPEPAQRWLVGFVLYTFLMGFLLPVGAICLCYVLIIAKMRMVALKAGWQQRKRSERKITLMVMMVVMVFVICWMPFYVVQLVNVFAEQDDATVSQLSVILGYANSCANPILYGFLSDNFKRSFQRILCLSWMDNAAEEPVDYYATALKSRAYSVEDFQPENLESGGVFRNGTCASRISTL
Procedure, shortened: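 Single-concentration duplicate screen (25 uM), then concentration-response up to 50 uM for chemicals passing a threshold such as 30% inhibition. Membranes came from rat forebrain. Binding was measured 1 h post-dose by filter radiodetection and scintillation, relative to DMSO.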

Row | Compound | outcome
39 | CNS(=O)(=O)c1cc(C(=O)N2CCC(CCN3C4CCC3CC(n3c(C)nc5ccccc53)C4)(c3cccc(F)c3)CC2)c(Cl)cc1F (configuration not stated) | inactive
40 | CCc1cc(SCc2sc(-c3ccc(C(F)(F)F)cc3)nc2CN2CCN(c3ccc(OC)cc3)CC2)ccc1OCC(=O)O | inactive
41 | COc1cccc(-c2ccc(/C=C\CN3CCCCCC3)cc2Cl)c1 | inactive
42 | O=C(O)CCN(C1(C(=O)NO)CCCC1)S(=O)(=O)c1ccc(Oc2ccc(F)cc2)cc1 | inactive
